Results reported in PubChem BioAssay (EPA / NIEHS).
Active and inactive are the calls of the source. The calls were made as follows: active = hit-call score of the fitted dose curve at least 0.9, where 1 is the maximum; inactive = score below 0.9.

Legend:
Details in all cases: mRNA level, 48 h; actives raise or lower the signal
[1] = read-out: Alpha-fetoprotein (AFP) gene, AFP (gene 174); experiment: LTEA_HepaRG_AFP: Life Technologies and Expression Analysis (LTEA) Assay for Alpha-fetoprotein (AFP) gene using HepaRG (AID 2283472)
Outline: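 Human HepaRG cells plated 48 h, then switched to serum-free induction medium and exposed in duplicate for 48 h to 8-point half-log series from 100 uM in 0.5% DMSO. AFP mRNA by qRT-PCR, normalized to ACTB, GAPDH, POLR2A; bidirectional fit versus DMSO.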

[2] = read-out: BCL2L11 (gene 10018); experiment: LTEA_HepaRG_BCL2L11: Life Technologies and Expression Analysis (LTEA) Assay for Bcl-2 (BCL2L11) gene using HepaRG (AID 2283473)
Outline: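 Read-out is BCL2L11 transcript level by qRT-PCR, normalized to three housekeeping genes and fitted bidirectionally against 0.5% DMSO vehicle. HepaRG cells received chemicals for 48 h in serum-free induction medium, 100 uM down in half-log dilutions.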

[3] = read-out: Apolipoprotein A-V (APOA5) gene, APOA5 (gene 116519); experiment: LTEA_HepaRG_APOA5: Life Technologies and Expression Analysis (LTEA) Assay for Apolipoprotein A-V (APOA5) gene using HepaRG (AID 2283474)
Outline: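 Readout is APOA5 transcript level by qRT-PCR on Fluidigm dynamic arrays, normalized to three housekeeping genes. HepaRG cultures received chemicals for 48 h at up to 100 uM (half-log steps, 0.5% DMSO), with gain or loss scored relative to DMSO.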

[4] = read-out: Apoptosis regulator Bcl-2 (Homo sapiens) (UniProt P10415); experiment: LTEA_HepaRG_BCL2: Life Technologies and Expression Analysis (LTEA) Assay for Bcl-2 gene using HepaRG (AID 2283475)
Outline: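 Differentiated HepaRG cells in serum-free induction medium were exposed for 48 h to eight half-log concentrations up to 100 uM in 0.5% DMSO, in duplicate. BCL2 mRNA was quantified by TaqMan qRT-PCR normalised to ACTB, GAPDH and POLR2A, with bidirectional fitting versus DMSO.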

[5] = read-out: Bcl-2 (BID) gene, BID (gene 637); experiment: LTEA_HepaRG_BID: Life Technologies and Expression Analysis (LTEA) Assay for Bcl-2 (BID) gene using HepaRG (AID 2283476)
Outline: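 Differentiated HepaRG cells in serum-free induction medium were exposed in duplicate for 48 h to eight half-log concentrations up to 100 uM in 0.5% DMSO. BID mRNA was quantified by qRT-PCR, normalized to ACTB, GAPDH and POLR2A.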

[6] = read-out: Caspase-3 (Homo sapiens) (UniProt P42574); experiment: LTEA_HepaRG_CASP3: Life Technologies and Expression Analysis (LTEA) Assay for cysteine-aspartic acid protease (CASP3) using HepaRG (AID 2283477)
Outline: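 Read-out is CASP3 mRNA level by TaqMan qRT-PCR in human HepaRG cells after 48 h chemical exposure. Eight half-log concentrations topping at 100 uM were tested in 0.5% DMSO; gain or loss was fitted relative to DMSO.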

[7] = read-out: Cytochrome P450 (CYP1A2), CYP1A2 (gene 1544); experiment: LTEA_HepaRG_CYP1A2: Life Technologies and Expression Analysis (LTEA) Assay for Cytochrome P450 (CYP1A2) using HepaRG (AID 2283479)
Outline: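 CYP1A2 transcript induction or loss, quantified by Fluidigm qRT-PCR against three housekeeping genes, was fitted bidirectionally against 0.5% DMSO controls. Human HepaRG cells received eight half-log concentrations from 100 uM over 48 h.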

[8] = read-out: cysteine-aspartic acid protease (CASP8), CASP8 (gene 841); experiment: LTEA_HepaRG_CASP8: Life Technologies and Expression Analysis (LTEA) Assay for cysteine-aspartic acid protease (CASP8) using HepaRG (AID 2283480)
Outline: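 Differentiated human HepaRG cells, plated 48 h then switched to serum-free induction medium, were exposed in duplicate for 48 h to 8 half-log concentrations up to 100 uM in 0.5% DMSO. CASP8 mRNA was quantified by qRT-PCR, normalized to ACTB/GAPDH/POLR2A.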

[9] = read-out: Cytochrome P450 2C19 (Homo sapiens) (UniProt P33261); experiment: LTEA_HepaRG_CYP2C19: Life Technologies and Expression Analysis (LTEA) Assay for CYP2C19 using HepaRG (AID 2283482)
Outline: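 Transcript levels of CYP2C19 were quantified by qRT-PCR after HepaRG cells were treated for 48 hours with test chemicals up to 100 uM (eight half-log concentrations, 0.5% DMSO vehicle). Gain or loss of signal was fitted relative to DMSO.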

[10] = read-out: CYP2C8 (gene 1558); experiment: LTEA_HepaRG_CYP2C8: Life Technologies and Expression Analysis (LTEA) Assay for CYP2C8 using HepaRG (AID 2283483)
Outline: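 Differentiated human HepaRG cells were exposed for 48 h in serum-free induction medium to eight half-log concentrations up to 100 uM in 0.5% DMSO, in duplicate. CYP2C8 mRNA was measured by TaqMan qRT-PCR, normalized to ACTB, GAPDH and POLR2A, and fitted bidirectionally against DMSO.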

[11] = read-out: CYP2C9 (gene 1559); experiment: LTEA_HepaRG_CYP2C9: Life Technologies and Expression Analysis (LTEA) Assay for CYP2C9 using HepaRG (AID 2283484)
Outline: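 Differentiated human HepaRG cells were exposed 48 h in serum-free induction medium to eight half-log concentrations up to 100 uM in 0.5% DMSO. CYP2C9 mRNA was measured by qRT-PCR, normalized to ACTB, GAPDH and POLR2A, and fitted bidirectionally against DMSO.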

[12] = read-out: CYP2E1 (gene 1571); experiment: LTEA_HepaRG_CYP2E1: Life Technologies and Expression Analysis (LTEA) Assay for CYP2E1 using HepaRG (AID 2283485)
Outline: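 HepaRG cells in serum-free induction medium exposed 48 h to test chemicals, 8 half-log concentrations up to 100 uM in 0.5% DMSO, duplicate. CYP2E1 mRNA by qRT-PCR, normalized to ACTB, GAPDH, POLR2A; bidirectional fit versus DMSO.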

[13] = read-out: CYP4A11 (gene 1579); experiment: LTEA_HepaRG_CYP4A11: Life Technologies and Expression Analysis (LTEA) Assay for CYP4A11 using HepaRG (AID 2283486)
Outline: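 HepaRG, 48 h chem exposure, 8 conc (100 uM top, half-log), 0.5% DMSO vehicle; qRT-PCR readout, housekeeping-gene normalized; bidirectional curve fit vs DMSO baseline.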

[14] = read-out: Cytochrome P450 3A4 (Homo sapiens) (UniProt P08684); experiment: LTEA_HepaRG_CYP3A4: Life Technologies and Expression Analysis (LTEA) Assay for CYP3A4 using HepaRG (AID 2283487)
Outline: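 In a human hepatic line (HepaRG), duplicate wells were treated 48 h with up to 100 uM chemical in half-log dilutions. Endpoint: CYP3A4 mRNA induction or loss relative to 0.5% DMSO vehicle, by qRT-PCR.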

[15] = read-out: DNA damage-inducible transcript 3 (DDIT3), DDIT3 (gene 1649); experiment: LTEA_HepaRG_DDIT3: Life Technologies and Expression Analysis (LTEA) Assay for DNA damage-inducible transcript 3 (DDIT3) using HepaRG (AID 2283488)
Outline: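 Differentiated human HepaRG cells in serum-free induction medium were exposed in duplicate for 48 h to 8 concentrations (top 100 uM, half-log steps, 0.5% DMSO). DDIT3 mRNA measured by TaqMan qRT-PCR, normalized to ACTB/GAPDH/POLR2A; bidirectional fit versus DMSO.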

[16] = read-out: Pro-epidermal growth factor (Homo sapiens) (UniProt P01133); experiment: LTEA_HepaRG_EGF: Life Technologies and Expression Analysis (LTEA) Assay for Epidermal growth factor (EGF) using HepaRG (AID 2283489)
Outline: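 HepaRG, 48 h dosing, 100 uM top, half-log x8, 0.5% DMSO. Readout: TaqMan qRT-PCR (Fluidigm array), housekeeping-normalized. Gain or loss of signal fit vs DMSO.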

[17] = read-out: Ezrin (EZR), EZR (gene 7430); experiment: LTEA_HepaRG_EZR: Life Technologies and Expression Analysis (LTEA) Assay for Ezrin (EZR) using HepaRG (AID 2283491)
Outline: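 Gain or loss of EZR mRNA is scored relative to 0.5% DMSO in human HepaRG cultures treated 48 h with test chemicals in duplicate, eight half-log concentrations from 100 uM.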

[18] = read-out: Cytochrome P450 (CYP24A1), CYP24A1 (gene 1591); experiment: LTEA_HepaRG_CYP24A1: Life Technologies and Expression Analysis (LTEA) Assay for Cytochrome P450 (CYP24A1) using HepaRG (AID 2283478)
Outline: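 HepaRG, 48 h chemical exposure, 8-pt half-log CRC from 100 uM, 0.5% DMSO vehicle, duplicates. Endpoint: CYP24A1 mRNA by Fluidigm TaqMan qRT-PCR, normalized ACTB/GAPDH/POLR2A; gain/loss fit vs DMSO.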

[19] = read-out: Cytochrome P450 (CYP2B6), CYP2B6 (gene 1555); experiment: LTEA_HepaRG_CYP2B6: Life Technologies and Expression Analysis (LTEA) Assay for Cytochrome P450 (CYP2B6) using HepaRG (AID 2283481)
Outline: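 HepaRG cells plated 48 h, switched to serum-free induction medium, then dosed 48 h (8 points, half-log from 100 uM, 0.5% DMSO). RNA isolated; CYP2B6 expression measured by qRT-PCR; gain or loss fitted relative to DMSO.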

[20] = read-out: Early growth response protein 1 (EGR1) transcription factor, EGR1 (gene 1958); experiment: LTEA_HepaRG_EGR1: Life Technologies and Expression Analysis (LTEA) Assay for Early growth response protein 1 (EGR1) transcription factor using HepaRG (AID 2283490)
Outline: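 Differentiated human HepaRG cells in serum-free induction medium were exposed in duplicate for 48 h to eight concentrations (top 100 uM, half-log steps) in 0.5% DMSO. EGR1 mRNA was quantified by qRT-PCR, normalized to ACTB, GAPDH and POLR2A, and fitted bidirectionally versus DMSO.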

Measured: AC50

Cytochrome P450 3A4 (Homo sapiens), sequence (P08684 whole entry, looked up): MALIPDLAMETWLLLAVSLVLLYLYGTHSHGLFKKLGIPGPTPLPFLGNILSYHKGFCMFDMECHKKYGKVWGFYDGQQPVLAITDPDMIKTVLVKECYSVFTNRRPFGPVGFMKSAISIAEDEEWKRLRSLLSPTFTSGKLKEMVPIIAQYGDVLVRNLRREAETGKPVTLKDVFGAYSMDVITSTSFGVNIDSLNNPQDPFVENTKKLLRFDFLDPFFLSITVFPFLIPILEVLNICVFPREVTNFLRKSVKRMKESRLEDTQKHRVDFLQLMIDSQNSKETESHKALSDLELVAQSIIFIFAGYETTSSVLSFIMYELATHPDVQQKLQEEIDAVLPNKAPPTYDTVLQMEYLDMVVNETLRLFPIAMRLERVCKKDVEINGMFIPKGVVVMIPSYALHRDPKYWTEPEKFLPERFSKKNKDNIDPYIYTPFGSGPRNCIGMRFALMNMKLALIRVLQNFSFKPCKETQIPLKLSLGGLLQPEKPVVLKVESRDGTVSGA
Caspase-3 (Homo sapiens), sequence (P42574 whole entry, looked up): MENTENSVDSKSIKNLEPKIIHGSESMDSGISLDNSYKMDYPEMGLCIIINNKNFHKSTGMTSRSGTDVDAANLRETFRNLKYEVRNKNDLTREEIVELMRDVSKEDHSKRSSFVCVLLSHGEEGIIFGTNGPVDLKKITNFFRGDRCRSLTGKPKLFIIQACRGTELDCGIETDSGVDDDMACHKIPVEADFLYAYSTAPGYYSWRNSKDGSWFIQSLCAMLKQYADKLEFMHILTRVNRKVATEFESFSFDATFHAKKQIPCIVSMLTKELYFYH
Cytochrome P450 2C19 (Homo sapiens), sequence (P33261 whole entry, looked up): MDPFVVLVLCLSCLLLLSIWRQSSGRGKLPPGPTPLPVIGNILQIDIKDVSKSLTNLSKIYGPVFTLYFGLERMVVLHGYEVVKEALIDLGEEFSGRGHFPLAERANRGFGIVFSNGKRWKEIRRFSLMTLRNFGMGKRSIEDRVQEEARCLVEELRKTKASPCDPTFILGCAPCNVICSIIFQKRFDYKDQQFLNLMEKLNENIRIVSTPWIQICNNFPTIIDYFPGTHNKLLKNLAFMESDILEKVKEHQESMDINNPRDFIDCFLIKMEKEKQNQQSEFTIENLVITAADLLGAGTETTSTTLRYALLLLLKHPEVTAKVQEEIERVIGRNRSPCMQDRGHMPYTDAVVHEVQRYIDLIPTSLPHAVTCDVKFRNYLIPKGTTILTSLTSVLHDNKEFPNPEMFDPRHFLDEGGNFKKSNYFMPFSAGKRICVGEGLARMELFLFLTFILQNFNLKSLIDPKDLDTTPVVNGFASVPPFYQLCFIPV
Apoptosis regulator Bcl-2 (Homo sapiens), sequence (P10415 whole entry, looked up): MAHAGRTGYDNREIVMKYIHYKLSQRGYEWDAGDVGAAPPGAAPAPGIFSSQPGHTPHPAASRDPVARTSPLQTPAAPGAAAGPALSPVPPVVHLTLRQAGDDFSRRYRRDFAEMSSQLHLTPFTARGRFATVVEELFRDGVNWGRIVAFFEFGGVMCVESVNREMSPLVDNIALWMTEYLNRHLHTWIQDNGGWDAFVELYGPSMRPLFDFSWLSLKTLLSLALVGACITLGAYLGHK

Brc1ccc(Oc2ccccc2)cc1
inactive: [1] | [2] | [3] | [4] | [5] | [6] | [7] | [8] | [9] | [10] | [11] | [12] | [13] | [14] | [15] | [16] | [17]

Cc1ccc([N+](=O)[O-])cc1
inactive: [1] | [2] | [3] | [5] | [6] | [18] | [7] | [8] | [10] | [11] | [16] | [17]
active: [19] 0.744 µM | [9] 1.87 µM | [12] 20.2 µM | [13] 1.58 µM | [14] 1.39 µM

COC(=O)Nc1nc2ccccc2[nH]1
inactive: [1] | [2] | [3] | [4] | [5] | [6] | [8] | [10] | [11] | [12] | [13] | [15] | [16] | [20] | [17]
active: [7] 31.8 µM

O=C(Nc1ccccc1)c1ccccc1I
inactive: [2] | [3] | [5] | [6] | [18] | [8] | [9] | [10] | [13] | [14] | [16] | [17]
active: [1] 50 µM | [7] 10.4 µM | [19] 11.1 µM | [11] 50 µM | [12] 32 µM
